Source: PubChem BioAssay
Compounds with a hit are over-represented: about 14% of the library has one in this group of screens.
NS1 inh – qHTS Assay for Inhibitors of Influenza NS1 Protein Function; Potency, µM (highest dose often 46.1 µM), without a hit: at the top dose activity, positive = more growth; actives 0.4% (n = 270,000); AID 2326, 2010; calls by dose curve; also: potency is read from the fitted curve at half-maximal effect; actives are rising curves; nearly all actives have a fitted effect of over 50% in size
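In this qHTS, NS1 from influenza A is expressed in budding yeast, where it slows growth. Cells are switched from glucose to 2% galactose medium (pH 6.0, -URA), treated with compound, and growth recovery is read at OD600.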
LmPK inhibitor – qHTS Assay for Inhibitors of Leishmania Mexicana Pyruvate Kinase (LmPK); actives 0.37% (n = 290,000); Q27686; purified LmPK, Kinase-Glo ATP luminescence, 1 h; Potency, µM (doses to about 57.5 µM), inactives show top-dose activity change, negative = inhibition, usual class: inhibitors; also: potency is read from the fitted curve at half-maximal effect; % is scaled to controls: 0 for no effect and ±100 for the full control effect
Target sequence (Q27686 whole entry, looked up): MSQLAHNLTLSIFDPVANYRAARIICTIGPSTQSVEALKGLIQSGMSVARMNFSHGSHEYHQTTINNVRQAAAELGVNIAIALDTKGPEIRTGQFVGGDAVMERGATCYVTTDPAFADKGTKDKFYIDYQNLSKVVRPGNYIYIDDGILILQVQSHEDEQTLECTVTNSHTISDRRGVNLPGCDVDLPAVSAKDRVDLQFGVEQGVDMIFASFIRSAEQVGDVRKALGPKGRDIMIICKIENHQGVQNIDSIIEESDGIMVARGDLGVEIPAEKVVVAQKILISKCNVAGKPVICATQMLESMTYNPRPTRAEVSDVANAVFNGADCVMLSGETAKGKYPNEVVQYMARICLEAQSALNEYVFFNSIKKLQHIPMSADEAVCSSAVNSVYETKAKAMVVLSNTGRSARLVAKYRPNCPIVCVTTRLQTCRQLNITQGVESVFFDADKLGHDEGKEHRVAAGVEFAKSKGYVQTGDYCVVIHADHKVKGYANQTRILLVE
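Purified LmPK (0.1 nM) converted ADP (0.1 mM) to ATP with PEP (0.5 mM) in imidazole buffer pH 7.2 with KCl and MgCl2, 1 h at room temperature. ATP was read by Kinase-Glo luminescence; data normalized to uninhibited and no-enzyme controls.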
Shiga inhibitor – A qHTS for Small Molecule Inhibitors of Shiga Toxin. inhibition, % at 38.7 µM. actives 9.2% (n = 290,000). Vero cells, Shiga toxin protein synthesis inhibition reporter. AID 2315, 2010; in the data active = inhibition mostly above about 28%, no sharp cut-off; inactive = mostly below about 43%; also: 0% is about no effect
Giardia FBPA inh – qHTS Assay for Inhibitors of Fructose-1,6-bisphosphate Aldolase from Giardia Lamblia. A8B2U2. AID 2451, 2010. actives 0.71% (n = 290,000). Potency, µM (highest dose often 59.6 µM), without a hit: at the top dose activity, negative = inhibition, usual class: inhibitors. purified Giardia FBPA; also: potency is read from the fitted curve at half-maximal effect; % is scaled to controls: 0 for no effect and ±100 for the full control effect; nearly all actives have a fitted effect of over 55% in size
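Giardia FBPA (40 nM reagent) was preincubated 10 min at RT with compound (up to 57.5 uM final), then substrate plus GAPDH/TPI/NAD/arsenate coupling system with diaphorase/resazurin was added; resorufin fluorescence (525/598 nm) was read after 20 min.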
CHX counter – Cycloheximide Counterscreen for Small Molecule Inhibitors of Shiga Toxin. AID 2314, 2010. cell reporter, cycloheximide protein synthesis inhibition counterscreen. max response, %. actives 12% (n = 300,000); in the data active = max response mostly above about 13%, no sharp cut-off; inactive = mostly below about 14%; also: read at 38.3 µM for the half of the compounds with a filed dose; 0% is about no effect
An asterisk follows results filed as active; ? = inconclusive; / = no result given; + = active, no number; [ ] = another dose, or the depositor's remark. Unless noted, calls follow the shape of the dose curve; as a rule, active = well fitted curve in the direction sought with a large enough effect; inconclusive = small, poorly fitted or top-dose-only effect, or another doubt; inactive = no such curve, though single readings can be large; an effect the other way counts as inactive or inconclusive.

SMILES | NS1 inh | LmPK inhibitor | Shiga inhibitor | Giardia FBPA inh | CHX counter
O=C(Nc1ccc(C(=O)NN2C(=O)c3ccccc3C2=O)cc1)c1ccccc1 | / | 5% | -4 | 3% | -4
CC1CCN(Cc2nc(-c3ccccc3)no2)CC1 | -1% | -3% | 25 | 9% | 23*
Cc1ccc(C(=O)NNC(=O)c2ccc(C)cc2)cc1 | / | 3% | 20 | 6% | 16
O=C(Nc1ccccn1)c1ccc2c(c1)OCO2 | / | 14µM* | 44* | -10% | 36*
Cc1nnc(SCc2cccc(Oc3ccccc3)c2)n1N | -5% | 2% | 5 | 1% | 21*
Cc1ccc(Nc2cc(C)nc(NCc3ccccc3)n2)cc1 | -29% | 5% | -5 | -13% | -1
OC(C[n+]1ccccc1)c1ccccc1 (stereo not given) | 1% | -7% | -4 | 6% | -1
COc1ccccc1NC(=S)NC(=O)C(C)(C)C | -4% | 2% | 8 | 14% | 15
CC(C)(C)c1ccc(OCCC(=O)NC2=NCCS2)cc1 | -156% | 8% | 42 | 0% | 12*
O=C(CCCN1CCOCC1)c1ccc2c(c1)OCCO2 | -5% | -4% | 76 | 0% | 32*
CN1CCC(OC(=O)c2cc3cc(Br)ccc3oc2=O)CC1 | 11% | -5% | 1 | 13% | -2
CCOC(=O)N1CCN(C(=O)C2CCC(=O)N(CCCN3CCCC3=O)C2)CC1 (stereo not given) | -2% | 0% | 17 | / | -2
CC(=O)n1nc(-c2ccc(C)cc2)nc1NCc1ccco1 | / | 3% | 101* | 1% | 63*
Cc1cc2cc(CNC(=S)NCc3ccccc3)ccc2n1C | / | 2% | 35 | -3% | -1
Cc1nc(Nc2ccc3c(c2)OCCO3)c2c(C)c(C)sc2n1 | / | 1% | 45 | -17% | 20*
O=C(Nc1ccc2c(c1)OCO2)NC1(C(F)(F)F)Oc2ccccc2O1 | -2% | 0% | 66 | ? | 30
COc1ccc(-c2cnnc(N/N=C/c3ccc(O)c(OC)c3)n2)cc1 | -9% | 5% | -1 | 1% | 20*
CC1CCCCN1C(=O)CSc1nnc(-c2ccccc2O)o1 (stereo not given) | -2% | 1% | 56* | -1% | 21*
COc1cccc(C2=CC(c3cc(OC)ccc3OC)n3nnnc3N2)c1 (stereo not given) | -22% | -10% | -5 | -16% | 15
Cc1ccc(S(=O)(=O)Nc2ccc3c(c2)nc(C)n3C)cc1 | -5% | -1% | 22 | 1% | -1
COc1ccc(-n2cnc3cc(NC(=O)c4ccco4)ccc32)cc1 | -132% | 0% | -10 | 1% | 21
Cc1ccc(-c2csc(C(C#N)=C3CCCC3)n2)cc1 | -9% | -1% | 74* | / | 25*
C/C(=N\NC(=O)c1ccco1)c1ccc(C(=O)O)s1 | 5% | -15% | 80* | / | 50*
Cc1ccc(NC(CC(=O)c2ccccc2)C(=O)O)cc1Cl (stereo not given) | -7% | -15% | 71* | -20% | 41*
CCOc1ccc(NC(=O)C2C(c3ccccc3)C2(Cl)Cl)cc1 (stereo not given) | -11% | -2% | 42* | 4% | 21*
SMILES | NS1 inh | LmPK inhibitor | Shiga inhibitor | Giardia FBPA inh | CHX counter
O=S(=O)(NCCNC/C=C/c1ccc(Br)cc1)c1cccc2cnccc12 | -11% | / | / | -4% | /
N#Cc1cnn2c(N)c(-c3ccc(Cl)cc3)cnc12 | / | -7% | -5 | -3% | 5
Cc1ccc(C(=O)C2=C(O)C(=O)N(c3ncccn3)C2c2ccccc2F)o1 (stereo not given) | 5% | -1% | -8 | / | 6
c1ccc(N2CCN(c3ncccn3)CC2)cc1 | -17% | 8% | 25 | 6% | 22*
Cc1ccc(N2C(=O)CC(SCC(=O)Nc3ccc(S(N)(=O)=O)cc3)C2=O)cc1 (stereo not given) | / | 8% | 154* | 10% | 64*
O=C1c2ccccc2CN1CCSC(=S)N1CCOCC1 | -8% | -1% | 81* | 6% | 74*
CC(=O)c1ccccc1OCCOc1ncnc2sccc12 | / | 10% | 36* | -6% | 16*
Cc1cccc(NC(=O)CCS(=O)(=O)c2ccccc2)c1 | 0% | -1% | 47* | 0% | 30*
CC(=O)NC(=S)Nc1ccc(NC(=S)NC(=O)c2cccs2)cc1 | -1% | -9% | -13 | / | -4
N[C@@H](CC1=CS(=O)(=O)c2ccc(Cl)cc21)C(=O)O | 8% | / | / | / | /
CC(=O)COc1ccc2c3c(c(=O)oc2c1)CCCC3 | -64% | 0% | 50 | -5% | 17*
Cc1ccc2oc(=O)c(/C=C(\O)c3ccccc3)nc2c1 | / | 10% | 19 | ? | 2
COc1cc(/C=N/Nc2ccc(C(=O)O)cc2)cc(OC)c1OC | 10% | -3% | 58* | -1% | 45*
O=C(N/N=C\c1ccc([N+](=O)[O-])o1)C1COc2ccccc2O1 (stereo not given) | / | 3% | 67* | -19% | 22*
Cc1ccc(C(=O)COC(=O)C2CCC2)cc1 | 0% | -6% | 48* | 16% | 36*
O=C(NNC(=O)c1cccc(-n2cnnn2)c1)c1ccccc1 | / | -2% | 3 | 0% | 8
CCC(=O)c1ccc(N2CCCCCC2)c(F)c1 | -67% | -3% | 54* | 17% | 35*
C[C@]12CCC(=O)C=C1CCC1C2C(=O)C[C@]2(C)C1CC[C@]2(O)C(=O)CO (stereo not given in full) | / | / | / | 5% | /
NC(=O)c1cc(Cc2ccccc2)sc1NC(=O)c1ccco1 | -29% | -1% | 78* | 3% | 47*
Cc1cccc(-c2nnc(SCC(=O)NC3CCCC3)o2)c1 | -1% | 4% | 26 | 6% | -3
CC(=O)Nc1cc2c(cc1C(=O)c1ccc(C)cc1)OCCO2 | -7% | 0% | -14 | 7% | -1
CCN(CC)S(=O)(=O)c1ccc(OC)c(NC(=O)CC2CCCC2)c1 | -6% | 0% | -7 | 1% | -1
COc1ccccc1CN(C)CC(=O)Nc1ccccc1-c1ccccc1 | / | -6% | 2 | -2% | 15*
COc1ccc(N2CCN(C(=O)c3ccc(Cn4c(=S)[nH]c5ccc(N6CCOCC6)cc5c4=O)cc3)CC2)cc1 | / | 2% | 87* | 0% | 40*
CC(C)c1nc2scc(-c3ccc(Cl)cc3)c2c(=O)n1N | -12% | 2% | 73* | -9% | 38*
CC1CCN(C(=O)c2cc(-c3ccc4c(c3)OCO4)on2)CC1 | -18% | 0% | 41* | -12% | 28*
CN(C)CCN(C(=O)c1cccs1)c1nc2cc3c(cc2s1)OCCO3 | -3% | 3% | 82 | -18% | 51*
O=C(O)c1ccc(C(=O)c2ccccc2)c(C(=O)O)c1 | 6% | / | / | / | /
COc1ccc(C(=O)N(O)c2ccccc2)cc1 | / | / | / | -11% | /
Cc1c(C(=O)Nc2ccccc2[N+](=O)[O-])csc1-c1ccccc1 | -4% | -25% | 97* | -4% | 34*
